Ten compounds from PubChem BioAssay can be followed below.

Each structure is given as a SMILES string. Active and inactive are the calls of the source.

A short description of test [1]: optical density shifts of acrAB sulA E. coli – strain DRC41, OD650, 48 h, E. coli filamentation inducer project, primary screen (AID 1152).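 Further: E. coli MC1000 strain DRC41 lacking acrAB efflux pump and sulA.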 Conditions: higher = more signal, called active from +8 up or from −8 down.
Test [2] is described as follows: probe aLefty1 binding on compound microarray – biochemical, small-molecule microarray, 635/667 nm fluorescence, primary screen (AID 1153).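 Further: score merges spot fluorescence with signal-to-noise ratio from the scanned slide images.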 The conditions noted are these: higher = more signal.
Test [3] is described as follows: plasmodial surface anion channel blockers, osmotic lysis – cell-based, P. falciparum Indochina, OD700, 1 h, primary screen (AID 1154). The conditions noted are these: P. falciparum Indochina infected RBC osmotic lysis, higher = more signal, called active from +8 up or from −8 down.
The nature of test [4]: plasmodial surface anion channel blockers, osmotic lysis – cell-based, P. falciparum Indochina, OD700, 2 h, primary screen (AID 1155).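 Further: lysis reports solute entry through the parasite surface anion channel PSAC.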 Conditions: P. falciparum Indochina infected erythrocytes, higher = more signal, called active from +8 up or from −8 down.
A short description of test [5]: changes in parasitized red cell lysis, either direction – P. falciparum Indochina, OD700, 3 h, PSAC antagonist project, primary screen (AID 1156). The conditions noted are these: P. falciparum-infected erythrocytes, osmotic lysis, higher = more signal, called active from +8 up or from −8 down.
The nature of test [6]: plasmodial surface anion channel blockers, osmotic lysis – cell-based, P. falciparum Indochina, OD700, 18 h, primary screen (AID 1157). Conditions: P. falciparum Indochina infected erythrocytes, osmotic lysis OD700, 18 h; higher = more signal, called active from +8 up or from −8 down.
The nature of test [7]: S6 kinase pathway phospho-S6 level changes – cell-based, A549, cytoblot, luminescence, serum-stimulated, primary screen (AID 1158).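 Further: serum-stimulated A549 lung adenocarcinoma cells; signal is phosphorylated S6 detected by cytoblot immunostaining with HRP secondary.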 The conditions noted are these: 5 h, higher = more signal.
Test [8] addresses NADPH oxidase 2 (Homo sapiens) (UniProt P04839). Kind of test: compounds shifting NOX2 Amplex Red fluorescence – cell-based, HEK293-NOX2, PMA-stimulated, NOX inhibitor project, primary screen (AID 1159). Further: test concentration not given here. The conditions noted are these: 45 min, higher = more signal, called active from +8 up or from −8 down.
Test [9] addresses NADPH oxidase 4 (Homo sapiens) (UniProt Q9NPH5). Kind of test: compounds shifting NOX4 Amplex Red fluorescence – cell-based, HEK293-NOX4, tetracycline-induced, NOX inhibitor project, primary screen (AID 1160). The conditions noted are these: HEK293-NOX4, Amplex Red H2O2 fluorescence, 45 min; higher = more signal, called active from +8 up or from −8 down.
Test [10] addresses NADPH oxidase 5 (Homo sapiens) (UniProt Q96PH1). Kind of test: compounds shifting NOX5 Amplex Red fluorescence – cell-based, HEK293-NOX5, NOX inhibitor project, primary screen (AID 1161). The conditions noted are these: HEK293-NOX5, ionomycin, 45 min, higher = more signal.

Sequence of NADPH oxidase 4 (Homo sapiens) (Q9NPH5 whole entry, looked up): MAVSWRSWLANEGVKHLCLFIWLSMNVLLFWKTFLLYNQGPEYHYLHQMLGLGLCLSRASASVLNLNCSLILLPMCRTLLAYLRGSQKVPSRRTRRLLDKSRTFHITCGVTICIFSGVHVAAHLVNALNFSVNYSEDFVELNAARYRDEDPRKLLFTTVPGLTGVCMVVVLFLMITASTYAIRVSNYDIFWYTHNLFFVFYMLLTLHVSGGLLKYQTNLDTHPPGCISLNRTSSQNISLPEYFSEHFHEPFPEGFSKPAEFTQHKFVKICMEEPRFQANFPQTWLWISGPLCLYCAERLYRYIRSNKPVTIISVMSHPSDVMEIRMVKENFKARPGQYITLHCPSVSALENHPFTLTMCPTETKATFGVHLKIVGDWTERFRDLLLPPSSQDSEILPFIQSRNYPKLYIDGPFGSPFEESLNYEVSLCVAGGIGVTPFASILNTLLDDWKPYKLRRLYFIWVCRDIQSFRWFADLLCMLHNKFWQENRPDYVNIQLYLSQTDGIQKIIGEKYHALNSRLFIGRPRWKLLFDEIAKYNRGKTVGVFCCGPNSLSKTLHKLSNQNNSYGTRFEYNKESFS
Sequence of NADPH oxidase 2 (Homo sapiens) (P04839 whole entry, looked up): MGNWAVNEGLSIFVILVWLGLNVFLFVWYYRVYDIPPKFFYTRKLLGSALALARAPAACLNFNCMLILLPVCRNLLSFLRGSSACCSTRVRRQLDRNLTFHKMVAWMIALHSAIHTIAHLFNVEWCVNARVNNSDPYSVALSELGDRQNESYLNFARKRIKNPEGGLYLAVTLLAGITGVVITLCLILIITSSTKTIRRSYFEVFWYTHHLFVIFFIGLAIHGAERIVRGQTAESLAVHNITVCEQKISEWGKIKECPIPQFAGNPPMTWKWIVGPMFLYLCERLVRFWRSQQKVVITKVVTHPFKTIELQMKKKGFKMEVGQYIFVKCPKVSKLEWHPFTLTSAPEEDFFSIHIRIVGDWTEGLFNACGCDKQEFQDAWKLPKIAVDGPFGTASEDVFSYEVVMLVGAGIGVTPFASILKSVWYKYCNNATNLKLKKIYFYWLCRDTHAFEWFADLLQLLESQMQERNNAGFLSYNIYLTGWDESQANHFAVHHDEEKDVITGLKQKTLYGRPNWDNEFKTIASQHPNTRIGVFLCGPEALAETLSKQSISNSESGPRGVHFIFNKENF
Sequence of NADPH oxidase 5 (Homo sapiens) (Q96PH1 whole entry, looked up): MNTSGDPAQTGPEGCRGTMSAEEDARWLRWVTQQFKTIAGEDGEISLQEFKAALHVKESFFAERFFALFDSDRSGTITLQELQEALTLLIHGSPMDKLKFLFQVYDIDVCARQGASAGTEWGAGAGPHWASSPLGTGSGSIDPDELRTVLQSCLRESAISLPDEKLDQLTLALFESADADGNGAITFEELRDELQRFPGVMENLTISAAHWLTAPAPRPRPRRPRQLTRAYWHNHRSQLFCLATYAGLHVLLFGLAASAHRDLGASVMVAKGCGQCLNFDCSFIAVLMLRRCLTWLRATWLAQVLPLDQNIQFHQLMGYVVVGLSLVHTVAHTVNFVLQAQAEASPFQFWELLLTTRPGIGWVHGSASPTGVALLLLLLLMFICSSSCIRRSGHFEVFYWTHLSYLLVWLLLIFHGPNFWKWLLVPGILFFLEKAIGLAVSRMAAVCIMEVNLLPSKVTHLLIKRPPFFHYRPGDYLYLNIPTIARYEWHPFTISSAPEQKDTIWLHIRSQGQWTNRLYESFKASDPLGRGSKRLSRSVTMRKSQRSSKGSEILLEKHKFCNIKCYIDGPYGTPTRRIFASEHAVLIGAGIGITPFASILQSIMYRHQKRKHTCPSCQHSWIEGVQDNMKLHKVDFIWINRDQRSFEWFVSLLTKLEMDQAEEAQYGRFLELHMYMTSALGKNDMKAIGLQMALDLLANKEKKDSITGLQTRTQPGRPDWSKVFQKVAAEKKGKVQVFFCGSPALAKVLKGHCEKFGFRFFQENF

For `COC(=O)[C@@]1(Cc2ccccc2)[C@H]2c3cc(C(=O)N(C)C)n(CCSCCO)c3C[C@H]2CN1C(=O)c1ccccc1`, the z-score in test [1] is -1.8 (inactive); in [3], 1.02 (inactive); in test [4], 0.187 (inactive); in test [5], 0.189 (inactive); in [6] it was 0.496 (inactive); in test [7] it was -0.199. The z-score in test [8] is 0.594 (inactive); in test [9], 0.597 (inactive); in test [10], -0.72. The same compound registered a composite z-score in test [2] of 0.138.
As for `C=C(C)C1C(=C)CN([C@H](CO)c2ccccc2)C1=O` (stereo not given in full), the z-score in test [1] was -1.08 (inactive); in [3] it was 0.391 (inactive); in test [4] it was 0.497 (inactive); in test [5], 0.711 (inactive); in test [6], -0.0396 (inactive); in [7] it was -0.272. The figures for the z-score in [8], in [9] and in test [10] were 1.98 (inactive), 0.998 (inactive) and -0.846, respectively. In addition, the composite z-score in test [2] is -0.285.
As for `O=C1OCCC/C=C\[C@H]2OC34C=CCN(CCN5CCOCC5)C(=O)[C@H]3N(CCCO)C(=O)[C@@H]4C12` (stereo not given in full), the z-score in test [1] is -0.478 (inactive); in [3] it was 2.38 (inactive); in test [4], 0.351 (inactive); in [5], -0.893 (inactive); in test [6], -0.352 (inactive); in test [7], -0.181. Moreover, the z-score is 1.18 (inactive) in test [8], 0.481 (inactive) in test [9] and 2.27 in test [10]. For the same compound, in test [2], the composite z-score was -0.284.
Turning to `CCOC(=O)[C@H]1C/C=C/C[C@H](C(=O)OCC)C(=O)O[C@H]2[C@@H](OC)O[C@H](CO)[C@@H](OC(=O)Nc3ccc(C#N)cc3)[C@@H]2OC1=O`, the z-score in test [1] was 3.06 (inactive); in test [3] it was 12.3 (active); in test [4], 2.33 (inactive); in test [5], -0.906 (inactive); in test [6], 1.13 (inactive); in test [7], 2.47. For the same compound, the z-score in test [8] was -0.311 (inactive); in test [9], 0.2 (inactive); in [10] it was 1.4. The composite z-score in test [2] was -0.364.
Consider `COCCOC(=O)N1C(=O)[C@@]2(c3cc(C#Cc4ccc(OC)cc4)ccc31)[C@H](c1ccccc1OCCO)N1[C@H](c3ccccc3)[C@H](c3ccccc3)OC(=O)[C@H]1[C@@H]2C(=O)N1CCN(c2ncccn2)CC1`, for which the z-score was 0.148 (inactive) in test [1]; 3.79 (inactive) in test [3]; 3.04 (inactive) in [4]; 1.3 (inactive) in test [5]; 1.76 (inactive) in test [6]; -0.133 in test [7]. The z-score in test [8] was 0.978 (inactive); in test [9] it was -0.00787 (inactive); in [10], 0.882. For the same compound, the composite z-score in [2] came out at 0.118.
Take `C#CCN(Cc1ccccc1Br)C(/C=C/c1ccccc1)CO` (stereo not given): the z-score is -0.585 (inactive) in [1]; 12.5 (active) in test [3]; 2.61 (inactive) in [4]; -1.31 (inactive) in [5]; 0.696 (inactive) in test [6]; -0.188 in [7]. The z-score in [8] is 0.28 (inactive); in test [9], -0.157 (inactive); in test [10] it was -2.02. In [2], the composite z-score is -0.226.
Turning to `CCCC[C@@H]1C[C@H]1[C@@H](NC(=O)c1ccco1)c1ccc(Cl)cc1`, the z-score in [1] is -1.54 (inactive); in test [3] it was 4.34 (inactive); in test [4], 0.904 (inactive); in test [5], 0.365 (inactive); in test [6] it was 0.74 (inactive); in test [7] it was -0.321. Further, the z-score in test [8] was -1.72 (inactive); in test [9] it was -2.56 (inactive); in test [10] it was 0.0234. The compound further returned a composite z-score in test [2] of 0.485.
On to `CCOC(=O)C=Cc1cc([N+](=O)[O-])ccc1O`, for which the z-score in test [1] is -1.72 (inactive); in test [3], 26 (active); in test [4], 11.8 (active); in test [5], 2.13 (inactive); in [6], -0.816 (inactive); in test [7], 2.41. Further, the results for the z-score in test [8], in test [9] and in [10] were -4.11 (inactive), -2.98 (inactive) and -3.76, respectively. In test [2], the composite z-score is -0.104.
Turning to `COc1ccc(NN2C(C(O)c3ccc([N+](=O)[O-])cc3)C=CC3C(=O)N(C4CCCCC4)C(=O)C32)cc1` (stereo not given), the z-score was -0.256 (inactive) in [1]; 7.78 (inactive) in [3]; 1.11 (inactive) in [4]; -0.187 (inactive) in test [5]; 0.708 (inactive) in test [6]; -0.126 in test [7]. The z-score in test [8] was -1.03 (inactive); in [9] it was -2.3 (inactive); in test [10], -0.48. This compound also returned a composite z-score in test [2] of 0.3.
As for `CC(C)c1ccc(NN2C(C(O)c3cc(C(F)(F)F)cc(C(F)(F)F)c3)C=CC3C(=O)N(c4ccccc4)C(=O)C32)cc1` (stereo not given), the z-score is -2.06 (inactive) in test [1]; 3.24 (inactive) in test [3]; 1.88 (inactive) in [4]; -1.37 (inactive) in test [5]; 2.32 (inactive) in [6]; 0.122 in test [7]. The z-score in test [8] was -1.3 (inactive); in [9], -5.07 (inactive); in test [10] it was -4.2. Moreover, the composite z-score in [2] was -0.101.
